# Measured values: the supplement of paper PMC8728848
# The sample as a whole holds a higher share of the strongest signals than the screen did.
# B1: B1257 (Bifidobacterium sp) (protein)
# chain: MKKSIRLVAAIAALAMTAGISACGSSTNGNQAKSDVTAQDVETALTDTSKNVELTVWAYSAKQMEPTVKAFEKKYPHIKINFVNTGAAGDHFTKFQNVVQAQKDIPDVVQMGANKFQQFAVSGALLNFANDSIEKAWSKLYTKTAWAQVHYAGGLYGAPQDATPLANYVRKDILDEHNLQVPESWEDIYNEGIKLHKEDSNKYMGILGSDISFFTNLYRSVGARLWKVNSVDDVELTMNSGKAKEFTEFLQKCLKDGVLEGGTVFTDEFNRSINDGRYATFINENWMGNTYKEQNPSLKGKMVVAAPPSWKGQPYQSSSVGSMMSVSAACPKEKQAAALAFINWLDSDKDAIQSWQDTNNGNFFMAASVYQDDENQRNKKETDGYYANDDVNAVYFDSMDKVNTDWEYLPFMSQVEVVFNDVIVPQMNENGDLVGAMAKAQQELKTYAKDNGFKVTTDAD
# Legend:
# Assay in all cases: glycan array binding signal (z-score within array); higher = stronger binding
# Details in all cases: glycan notation: IUPAC condensed, linker removed
# [1] = target: Fuc(a1-2)Gal
# Method in brief: (§1)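 The binding signal is a Z-score computed within each array. Data were drawn from 3228 arrays in the Consortium for Functional Glycomics database, restricted to those with a known protein sequence. Scores were averaged over arrays of the same protein sequence at different concentrations or buffers, and over linkers, and negative values can be taken as non-binding.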
# [2] = target: Fuc(a1-2)Gal(b1-3)GlcNAc(b1-2)Man(a1-3)[Fuc(a1-2)Gal(b1-3)GlcNAc(b1-2)Man(a1-6)]Man(b1-4)GlcNAc(b1-4)[Fuc(a1-6)]GlcNAc
# Method in brief: as §1
# [3] = target: Fuc(a1-2)Gal(b1-3)[Fuc(a1-4)]GlcNAc
# Method in brief: as §1
# [4] = target: Fuc(a1-2)Gal(b1-4)Glc
# Method in brief: as §1
# [5] = target: Fuc(a1-2)Gal(b1-4)[Fuc(a1-3)]GlcNAc(b1-2)[Fuc(a1-2)Gal(b1-4)[Fuc(a1-3)]GlcNAc(b1-4)]Man(a1-3)[Fuc(a1-2)Gal(b1-4)[Fuc(a1-3)]GlcNAc(b1-2)Man(a1-6)]Man(b1-4)GlcNAc(b1-4)GlcNAc
# Method in brief: as §1
# [6] = target: Fuc(a1-2)[Gal(a1-4)]Gal(b1-4)GlcNAc
# Method in brief: as §1
# [7] = target: Fuc(a1-3)[Gal(b1-4)]GlcNAc(b1-2)Man(a1-3)[Fuc(a1-3)[Gal(b1-4)]GlcNAc(b1-2)Man(a1-6)]Man(b1-4)GlcNAc(b1-4)[Fuc(a1-6)]GlcNAc
# Method in brief: as §1
# [8] = target: Fuc(a1-3)[Gal(b1-4)]GlcNAc6S
# Method in brief: as §1
# [9] = target: Fuc(a1-3)[GalNAc(b1-4)]GlcNAc
# Method in brief: as §1
# [10] = target: Gal(a1-3)Gal(b1-3)GlcNAc(b1-2)Man(a1-3)[Gal(a1-3)Gal(b1-3)GlcNAc(b1-2)Man(a1-6)]Man(b1-4)GlcNAc(b1-4)GlcNAc
# Method in brief: as §1
# [11] = target: Gal(a1-3)Gal(b1-4)GlcNAc(b1-6)GalNAc
# Method in brief: as §1
# [12] = target: Gal(a1-4)Gal(b1-4)Glc
# Method in brief: as §1
# [13] = target: Gal(a1-4)Gal(b1-4)GlcNAc(b1-2)Man(a1-3)[Gal(a1-4)Gal(b1-4)GlcNAc(b1-2)Man(a1-6)]Man(b1-4)GlcNAc(b1-4)GlcNAc
# Method in brief: as §1
# [14] = target: Gal(b1-3)GalNAc
# Method in brief: as §1
# [15] = target: Gal(b1-3)GalNAc(a1-3)[Fuc(a1-2)]Gal(b1-4)Glc
# Method in brief: as §1
# [16] = target: Gal(b1-3)GalNAc(a1-3)[Fuc(a1-2)]Gal(b1-4)GlcNAc
# Method in brief: as §1
# [17] = target: Gal(b1-3)GalNAc(b1-4)Gal(b1-4)Glc
# Method in brief: as §1
# [18] = target: Gal(b1-3)GlcNAc(b1-2)Man(a1-3)[GlcNAc(b1-4)][Gal(b1-3)GlcNAc(b1-2)Man(a1-6)]Man(b1-4)GlcNAc(b1-4)GlcNAc
# Method in brief: as §1
# [19] = target: Gal(b1-3)[Fuc(a1-4)]GlcNAc(b1-2)Man(a1-3)[Gal(b1-3)[Fuc(a1-4)]GlcNAc(b1-2)Man(a1-6)]Man(b1-4)GlcNAc(b1-4)[Fuc(a1-6)]GlcNAc
# Method in brief: as §1
# [20] = target: Gal(b1-4)GlcNAc(b1-2)Man
# Method in brief: as §1
# [21] = target: Gal(b1-4)GlcNAc(b1-2)Man(a1-3)[Man(a1-6)]Man(b1-4)GlcNAc(b1-4)GlcNAc
# Method in brief: as §1
# [22] = target: Gal(b1-4)GlcNAc(b1-2)[Gal(b1-4)GlcNAc(b1-4)]Man(a1-3)[Gal(b1-4)GlcNAc(b1-2)Man(a1-6)]Man(b1-4)GlcNAc(b1-4)GlcNAc
# Method in brief: as §1
# [23] = target: Gal(b1-4)GlcNAc(b1-3)Gal(b1-4)Glc
# Method in brief: as §1
# [24] = target: Gal6S(b1-3)GlcNAc6S
# Method in brief: as §1
# [25] = target: Gal6S(b1-4)GlcNAc6S
# Method in brief: as §1
# [26] = target: GalNAc(b1-4)GlcNAc(b1-2)Man(a1-3)[GalNAc(b1-4)GlcNAc(b1-2)Man(a1-6)]Man(b1-4)GlcNAc(b1-4)GlcNAc
# Method in brief: as §1
# [27] = target: GlcNAc(a1-4)Gal(b1-3)GlcNAc
# Method in brief: as §1
# [28] = target: GlcNAc(a1-4)Gal(b1-4)GlcNAc(b1-3)Gal(b1-4)[Fuc(a1-3)]GlcNAc(b1-3)Gal(b1-4)[Fuc(a1-3)]GlcNAc
# Method in brief: as §1
# [29] = target: GlcNAc(b1-2)Man(a1-3)[GlcNAc(b1-4)][GlcNAc(b1-2)Man(a1-6)]Man(b1-4)GlcNAc(b1-4)GlcNAc
# Method in brief: as §1
# [30] = target: GlcNAc(b1-3)Gal(b1-4)GlcNAc
# Method in brief: as §1
# [31] = target: GlcNAc(b1-3)[GlcNAc(b1-4)][GlcNAc(b1-6)]GlcNAc
# Method in brief: as §1
# [32] = target: Kdn(a2-3)Gal(b1-4)GlcNAc
# Method in brief: as §1
# [33] = target: Man(a1-2)Man(a1-2)Man(a1-3)Man
# Method in brief: as §1
# [34] = target: Man(a1-2)Man(a1-3)[Man(a1-6)]Man(a1-6)[Man(a1-2)Man(a1-3)]Man(b1-4)GlcNAc(b1-4)GlcNAc
# Method in brief: as §1
# [35] = target: Man(a1-3)[Man(a1-6)]Man(b1-4)GlcNAc(b1-4)[Fuc(a1-6)]GlcNAc
# Method in brief: as §1
# [36] = target: Neu5Ac(a2-3)Gal(b1-4)GlcNAc(b1-2)Man
# Method in brief: as §1
# [37] = target: Neu5Ac(a2-3)Gal(b1-4)GlcNAc(b1-3)Gal
# Method in brief: as §1
# [38] = target: Neu5Ac(a2-3)Gal(b1-4)GlcNAc(b1-3)Gal(b1-4)GlcNAc(b1-3)GalNAc
# Method in brief: as §1
# [39] = target: Neu5Ac(a2-3)Gal(b1-4)GlcNAc(b1-3)Gal(b1-4)GlcNAc(b1-6)[Gal(b1-3)]GalNAc
# Method in brief: as §1
# [40] = target: Neu5Ac(a2-3)Gal(b1-4)GlcNAc(b1-3)GalNAc
# Method in brief: as §1
# [41] = target: Neu5Ac(a2-3)Gal(b1-4)[Fuc(a1-3)]GlcNAc(b1-3)GalNAc
# Method in brief: as §1
# [42] = target: Neu5Ac(a2-3)Gal6S(b1-4)[Fuc(a1-3)]GlcNAc
# Method in brief: as §1
# [43] = target: Neu5Ac(a2-6)Gal(b1-4)GlcNAc(b1-3)Gal(b1-4)GlcNAc(b1-3)Gal(b1-4)GlcNAc(b1-2)Man(a1-3)[Neu5Ac(a2-6)Gal(b1-4)GlcNAc(b1-3)Gal(b1-4)GlcNAc(b1-3)Gal(b1-4)GlcNAc(b1-2)Man(a1-6)]GalNAc
# Method in brief: as §1
# [44] = target: Neu5Ac(a2-6)Gal(b1-4)GlcNAc(b1-6)[Gal(b1-3)]GalNAc
# Method in brief: as §1
# [45] = target: Neu5Ac(a2-6)GalNAc(b1-4)GlcNAc
# Method in brief: as §1
# [46] = target: Neu5Ac(a2-6)GlcNAc(b1-4)GlcNAc
# Method in brief: as §1
# [47] = target: Neu5Ac(a2-6)GlcNAc(b1-4)GlcNAc(b1-4)GlcNAc
# Method in brief: as §1
# [48] = target: Neu5Ac(a2-8)Neu5Ac(a2-3)Gal(b1-3)GalNAc(b1-4)[Neu5Ac(a2-8)Neu5Ac(a2-3)]Gal(b1-4)Glc
# Method in brief: as §1
# [49] = target: Neu5Gc(a2-3)Gal(b1-4)[Fuc(a1-3)]GlcNAc
# Method in brief: as §1
binder,measurement,setting,value
B1,glycan array binding signal (z-score),[1],23.9
same,glycan array binding signal (z-score),[2],0.153
same,glycan array binding signal (z-score),[3],-0.158
same,glycan array binding signal (z-score),[4],3.8
same,glycan array binding signal (z-score),[5],0.025
same,glycan array binding signal (z-score),[6],-0.086
same,glycan array binding signal (z-score),[7],0.166
same,glycan array binding signal (z-score),[8],-0.027
same,glycan array binding signal (z-score),[9],0.046
same,glycan array binding signal (z-score),[10],0.027
same,glycan array binding signal (z-score),[11],-0.213
same,glycan array binding signal (z-score),[12],-0.023
same,glycan array binding signal (z-score),[13],0.48
same,glycan array binding signal (z-score),[14],0.28
same,glycan array binding signal (z-score),[15],0.314
same,glycan array binding signal (z-score),[16],-0.014
same,glycan array binding signal (z-score),[17],-0.085
same,glycan array binding signal (z-score),[18],0.324
same,glycan array binding signal (z-score),[19],0.461
same,glycan array binding signal (z-score),[20],-0.056
same,glycan array binding signal (z-score),[21],-0.051
same,glycan array binding signal (z-score),[22],-0.081
same,glycan array binding signal (z-score),[23],0.301
same,glycan array binding signal (z-score),[24],-0.051
same,glycan array binding signal (z-score),[25],-0.133
same,glycan array binding signal (z-score),[26],1.83
same,glycan array binding signal (z-score),[27],-0.103
same,glycan array binding signal (z-score),[28],0.11
same,glycan array binding signal (z-score),[29],0.002
same,glycan array binding signal (z-score),[30],-0.138
same,glycan array binding signal (z-score),[31],-0.13
same,glycan array binding signal (z-score),[32],-0.061
same,glycan array binding signal (z-score),[33],-0.128
same,glycan array binding signal (z-score),[34],-0.161
same,glycan array binding signal (z-score),[35],-0.128
same,glycan array binding signal (z-score),[36],0.015
same,glycan array binding signal (z-score),[37],-0.111
same,glycan array binding signal (z-score),[38],-0.094
same,glycan array binding signal (z-score),[39],-0.087
same,glycan array binding signal (z-score),[40],0.727
same,glycan array binding signal (z-score),[41],0.158
same,glycan array binding signal (z-score),[42],-0.194
same,glycan array binding signal (z-score),[43],0.344
same,glycan array binding signal (z-score),[44],-0.046
same,glycan array binding signal (z-score),[45],-0.178
same,glycan array binding signal (z-score),[46],-0.027
same,glycan array binding signal (z-score),[47],-0.081
same,glycan array binding signal (z-score),[48],-0.004
same,glycan array binding signal (z-score),[49],-0.012
